According to PubChem BioAssay AID1159580 (chemical genetic matrix, 2015):
Among all 5,500 compounds or so, about 2,000 (36%) were called active. Roughly 18% stayed inconclusive and do not appear here. Rule as the data show it: active = normalized growth mostly below about 0.91 (no sharp cut-off); inconclusive = no clear call, values can overlap the other calls; inactive = mostly above about 0.92. The list shows a part of the results.

Assay: chemical genetic growth profiling, strain panel (AID 1159580);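 also: tested at 20 µM; growth read once vehicle control cultures reached saturation at 30 °C; 1 = growth at the plate median or of vehicle wells; lower values mean less growth of the strain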
Details: S. cerevisiae deletion strains, growth OD

Measured: normalized growth

C[C@]12CCc3occc3C1CC[C@@]13C[C@@H](CCC12)[C@@](O)(CO)C3 (stereo partly drawn)
inactive: locus YHR030C, strain SLT2, stronger effect = lower value 0.934 | locus YHR079C, strain IRE1, stronger effect = lower value 0.961 | locus YJL095W, strain BCK1, stronger effect = lower value 0.948 | locus YJR066W, strain TOR1, stronger effect = lower value 0.909 | locus YLR113W, strain HOG1, stronger effect = lower value 0.873 | locus YNL183C, strain NPR1, stronger effect = lower value 0.91 | locus YOR231W, strain MKK1, stronger effect = lower value 0.911 | locus YPL256C, strain CLN2, stronger effect = lower value 0.924
